From PubChem BioAssay come the findings set out here.

“And” between values parts separate entries of the source, which are not always exact repeats. Equal entries are not always repeated. The source made the active and inactive calls. The rule behind the calls is not given here.

In this experiment the target is Lethal factor (Bacillus anthracis) (UniProt P15917). The experiment can be described thus: Bacillus anthracis lethal factor inhibition, microsphere flow cytometry protease assay, validation at 10 µM (AID 588461). Particulars: multiplex microsphere protease cleavage assay, active compounds read high.
Chain of Lethal factor (Bacillus anthracis) (P15917 whole entry, looked up): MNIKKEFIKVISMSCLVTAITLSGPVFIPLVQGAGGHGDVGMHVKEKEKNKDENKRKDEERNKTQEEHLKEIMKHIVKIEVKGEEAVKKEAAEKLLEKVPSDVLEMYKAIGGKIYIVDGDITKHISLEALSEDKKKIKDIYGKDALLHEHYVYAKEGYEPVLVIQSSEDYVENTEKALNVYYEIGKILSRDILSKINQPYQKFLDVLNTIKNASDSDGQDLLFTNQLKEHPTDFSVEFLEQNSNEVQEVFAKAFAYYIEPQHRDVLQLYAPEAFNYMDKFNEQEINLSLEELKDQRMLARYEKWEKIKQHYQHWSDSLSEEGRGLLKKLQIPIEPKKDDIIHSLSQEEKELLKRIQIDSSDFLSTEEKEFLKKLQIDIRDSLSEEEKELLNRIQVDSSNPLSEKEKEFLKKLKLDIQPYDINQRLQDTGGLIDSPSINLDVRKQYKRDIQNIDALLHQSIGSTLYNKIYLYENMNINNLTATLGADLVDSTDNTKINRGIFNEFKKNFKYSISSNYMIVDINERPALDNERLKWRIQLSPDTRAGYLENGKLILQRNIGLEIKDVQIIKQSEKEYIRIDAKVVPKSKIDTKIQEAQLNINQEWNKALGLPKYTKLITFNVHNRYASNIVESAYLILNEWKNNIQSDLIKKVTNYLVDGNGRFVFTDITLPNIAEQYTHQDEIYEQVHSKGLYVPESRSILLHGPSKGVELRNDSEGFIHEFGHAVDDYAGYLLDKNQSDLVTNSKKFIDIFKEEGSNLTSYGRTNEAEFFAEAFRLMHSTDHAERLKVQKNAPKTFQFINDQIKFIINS
Take `COc1ccccc1C(=O)Oc1ccc2c(c1)O/C(=C\c1ccncc1)C2=O`: the inhibition is -8.2% (inactive). The value for `CC1(C#CC[N+]2(C)CCCCC2)CCC2C(O1)c1ccccc1OC2(C)C` (stereo not given) was -2.1% (inactive); that for `O=C1CC[C@@H](CN(Cc2ccccc2)Cc2cn[nH]c2-c2cc3ccccc3o2)N1` was -0.2% (inactive). The figure for `O=c1cc(CN2CCN(c3cccc(Cl)c3)CC2)c2cc(O)c(-c3ccccc3)cc2o1` is -0.5% (inactive); for `CCOC(=O)C1C(=O)OC2(CCOC(C)(C)C2)C1C(=O)OCC` (stereo not given) it is -0.1% (inactive). Consider `C[N+](C)(C)CCOP(=O)([O-])OC[C@H](O)CO`, for which the inhibition is 3.2% (inactive). The figure for `CCn1cc(C(=O)O)c(=O)c2cc(F)c(N3CCNCC3)cc21` is 2.3% (inactive). The figure for `COc1ccc(-c2csc(-c3cccnc3)n2)cc1C` is -5.1% (inactive); for `CC12CCC(C(=O)NNc3ccccc3)(C(=O)C1=O)C2(C)C` (stereo not given) it is -3.4% (inactive); for `C[C@]12CCC(=O)C=C1CC[C@@H]1[C@@H]2CC[C@@]2(C)[C@H]1CC[C@]2(O)C(=O)CO` it is -1.7% (inactive).

For the molecule `CC(=O)c1ccc(CCCCCCCCCC(=O)O)s1`, the inhibition was -1% (inactive). As to `Cc1cnc(N)c2c(=O)oc3ccccc3c12`, the inhibition was -4.6% (inactive). The figure for `C#C[C@]1(O)CC[C@H]2[C@@H]3CCc4cc(OC5CCCC5)ccc4[C@H]3CC[C@@]21C` is 0.5% (inactive); for `CC(=O)N(CCC(Cc1ccccc1)c1ccc2c(c1)OCO2)Cc1ccc(Cl)cc1` (stereo not given) it is -1% (inactive). The figure for `CC1(C)S[C@@H]2[C@H](NC(=O)C(C(=O)O)c3ccccc3)C(=O)N2[C@H]1C(=O)O` (stereo not given in full) is -6.1% (inactive); for `Oc1ccccc1OCCOc1ccccc1OCCOc1ccccc1O` it is -0.4% (inactive). Consider `CN1C2CCC1CC(OC(c1ccccc1)c1ccccc1)C2` (stereo not given), for which the inhibition is 1.9% (inactive). The figure for `CCOc1ccc(CCn2c(-c3ccco3)nc3ccccc3c2=O)cc1OCC` is 11.4% (inactive); for `CCOc1ccc(C(NC(C)=O)c2ccc(OC)c(OC)c2)cc1` (stereo not given) it is 5.8% (inactive). The value for `CCOC(=O)C1C2C=CC3(CN(c4ccc(Cl)c(F)c4)C(=O)C13)O2` (stereo not given) was 6.8% (inactive); that for `CC(C)C[C@H](NC(=O)NC(C)C)C(=O)O` was 2.9% (inactive). The value for `COc1cc(Cc2cnc(N)nc2N)cc(OC)c1OC` was -0.1% (inactive) and 0.6% (inactive); that for `COc1ccccc1C1C(C#N)=C(N)Oc2c1oc(CO)cc2=O` (stereo not given) was -5.1% (inactive). As to `COc1ccc(-c2nc(C)c(C(C)=O)n2O)cc1OC`, the inhibition was -3.9% (inactive).

Take `C[C@]12CCC3C(CC=C4C[C@@H](O)CC[C@@]43C)C1CCC2[C@]1(C)CCC(=O)O1` (stereo not given in full): the inhibition is -5.1% (inactive). The figure for `CN(C)c1ccc(Nc2c3c4c(cccc4n(C)c2=O)C(=O)c2ccccc2-3)cc1` is -18.1% (inactive). The value for `NC(N)=N/N=C/c1cccc(Cl)c1Cl` was -3.3% (inactive); that for `COc1ccc2nc(S(=O)Cc3ncc(C)c(OC)c3C)[nH]c2c1` (stereo not given) was 5% (inactive); that for `COc1ccc2c(=O)c(-c3cnn(-c4ccccc4)c3)c(C)oc2c1` was 1.4% (inactive). The value for `CCC(C)NCCOCCOc1ccc(Cl)c2ccccc12` (stereo not given) was -6.5% (inactive). In the case of `Cc1cc(C(C)(C)C)cc(C)c1CC1=NCCN1`, the inhibition is 1.8% (inactive). The figure for `NC(=O)OCC(COC(N)=O)c1ccccc1` is -2.1% (inactive); for `O=C(O)[C@H](Cc1ccccc1)NC(=O)N1CCC(Cc2ccccc2)CC1` it is -2.3% (inactive). For the molecule `CC(C)CN1CCN(Cc2ccc(C#CC(C)(C)O)cc2)CC1CCO` (stereo not given), the inhibition is -2.1% (inactive). The figure for `Cn1cc(CN2CCC(C(=O)N3CCCCC3)CC2)c(-c2ccccc2F)n1` is 4.5% (inactive).

Consider `Cc1cccc2c(=O)n3c(nc12)CCCCC3`, for which the inhibition was -10.4% (inactive). `CC(C)OC(=O)CC12CN3CN(C1)CC(CC(=O)OC(C)C)(C3)C2=O`: the inhibition was 6.1% (inactive). `Cc1cccc(Oc2coc3cc(OC(=O)c4cncc(Br)c4)ccc3c2=O)c1`: the inhibition was 2% (inactive). For the molecule `CC(=O)CC(c1ccc([N+](=O)[O-])cc1)c1c(O)c2ccccc2oc1=O` (stereo not given), the inhibition was -1.2% (inactive).

As to `COc1cc2nc(-c3ccccc3)nc(N3CCCC3)c2cc1OC`, the inhibition was -4.3% (inactive).

As usually defined, the inhibition is the drop in the measured response relative to a control, in per cent.
